# MBD2 inh: inhibitors of human MBD2 binding to methylated oligonucleotide; Q9UBB5; TR-FRET; actives 0.31% (n = 370,000); inhibition, % at 4.4 µM; in the data active = inhibition above about 13%
# Neddylation inh: cullin neddylation inhibition. P61081+Q13564. TR-FRET cullin neddylation, biochemical. calls only at 25 µM. actives 0.58% (n = 360,000). AID 651699; in the data active = inhibition above about 36%
# UHRF1 MBD2 ctr: human UHRF1 methylated DNA binding inhibitors; Q96T88; UHRF1 binding to methylated oligo, TR-FRET; inhibition, % at 4.4 µM; actives 0.75% (n = 370,000); AID 687016; in the data active = inhibition above about 21%;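 also: UHRF1 SRA domain binding a hemimethylated CpG hairpin DNA probe; 0% = median of test compound wells and 100% = reference inhibitor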
# Target sequence (Q96T88 whole entry, looked up, the tested form may be a part): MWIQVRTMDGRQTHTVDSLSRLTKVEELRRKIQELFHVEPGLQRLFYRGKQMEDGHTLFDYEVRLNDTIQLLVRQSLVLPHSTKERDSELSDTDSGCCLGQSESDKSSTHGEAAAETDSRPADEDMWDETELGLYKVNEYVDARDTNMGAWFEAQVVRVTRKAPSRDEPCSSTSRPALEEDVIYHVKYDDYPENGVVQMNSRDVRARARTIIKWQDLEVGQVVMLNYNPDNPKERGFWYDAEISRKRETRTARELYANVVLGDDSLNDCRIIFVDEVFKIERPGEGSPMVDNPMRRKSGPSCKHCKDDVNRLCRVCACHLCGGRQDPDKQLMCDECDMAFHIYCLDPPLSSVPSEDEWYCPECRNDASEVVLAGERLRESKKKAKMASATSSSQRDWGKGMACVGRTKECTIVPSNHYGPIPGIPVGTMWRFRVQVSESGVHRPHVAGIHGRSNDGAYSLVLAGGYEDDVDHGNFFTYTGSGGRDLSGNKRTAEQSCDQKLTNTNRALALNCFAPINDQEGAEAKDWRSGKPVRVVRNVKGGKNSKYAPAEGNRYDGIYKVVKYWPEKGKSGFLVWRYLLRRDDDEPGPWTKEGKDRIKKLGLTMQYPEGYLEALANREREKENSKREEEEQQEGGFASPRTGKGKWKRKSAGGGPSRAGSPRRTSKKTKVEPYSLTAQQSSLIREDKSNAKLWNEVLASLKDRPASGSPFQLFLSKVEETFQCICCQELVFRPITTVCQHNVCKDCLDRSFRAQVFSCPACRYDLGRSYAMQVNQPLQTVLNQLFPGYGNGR
# KLK7 zymogen act: activates the human kallikrein-7 zymogen; P49862; purified proKLK7, EDANS-DABCYL substrate fluorescence; 100% is mature enzyme control, 0% vehicle; activation, % at 7 µM; actives 0.9% (n = 370,000);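 active = activation above the mean of all tested compounds plus 3 SD, computed per campaign excluding outliers beyond control limits, cut at about 13% in these data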
# Rin1-Abl PPI inh: blocks binding of human Rin1 to Abl; AID 588664; inhibition, % at 7.35 µM; P00519+Q13671; actives 0.4% (n = 360,000); TR-FRET Rin1/Abl binding, biochemical; in the data active = inhibition above about 5%, passing the limit was not always enough
# LEDGF integ inh: blocks HIV-1 LEDGF/p75-dependent DNA integration; TR-FRET IN-LEDGF/p75 DNA integration, Eu/Cy5; inhibition, % at 3.7 µM; actives 0.64% (n = 370,000);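 active = inhibition above the screen-wide mean plus 3 SD, cut at about 13% in these data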;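 also: signal is the Cy5 over europium emission ratio at 671 and 618 nm; 0% = plate median of compound wells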
# IN multimer up: activates HIV-1 integrase multimerization in LEDGF counter-screen | AID 1053131 | actives 17% (n = 2,000) | activation, % at 7.7 µM | shares compounds with LEDGF integ inh | TR-FRET HIV-1 integrase multimerization, biochemical; in the data active = activation above about 8.9%
# TRFRET interf: counter-screen for LEDGF/p75 integration inhibitors: TR-FRET optical interference | shares compounds with LEDGF integ inh | TR-FRET optical interference counterscreen, HIV-1 IN multimerization | inhibition, % at 7.7 µM | 2,000 tested, under 10 active | AID 1053135;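 active = inhibition above the mean over all tested compounds plus 3 SD, which no compound reached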;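 also: 0% = integrase with antibodies and DMSO and 100% = antibodies without integrase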
# LEDGF integ conf: LEDGF/p75-dependent HIV-1 integration inhibition, confirmation; shares compounds with LEDGF integ inh; TR-FRET LEDGF/p75-dependent HIV-1 integration, biochemical; actives 36% (n = 2,000); inhibition, % at 3.7 µM; in the data active = inhibition above about 14%
# Starred values were filed as active, the others as inactive; i = inactive; nt = not tested or not shown; + = active, no number. Only some compounds are listed: those with a hit (about 3.1% of all), similar ones and a draw of the others.
SMILES,MBD2 inh,Neddylation inh,UHRF1 MBD2 ctr,KLK7 zymogen act,Rin1-Abl PPI inh,LEDGF integ inh,IN multimer up,TRFRET interf,LEDGF integ conf
Nc1c2c(=O)[nH]c(O)cc2nn1-c1ccccc1,-4,i,7,0,3,16*,2,-7,1
C[n+]1cccc2cccc([O-])c21,2,+,10,0,-22,15*,8,-29,54*
CC(=O)Nc1cc(-c2ccc(C(=O)NC3CC3)cc2)cn2c(-c3ccc(F)c(Cl)c3)cnc12,-1,i,-1,-2,-2,-4,nt,nt,nt
COc1cc(NC(=O)Cn2cnc3c(OCc4ccccc4)ncnc32)cc(OC)c1OC,0,i,-3,-1,0,1,nt,nt,nt
CCCn1c(NC(=O)c2ccc(C)cc2)nc2ccccc21,5,i,1,-1,1,19*,-2,10,22*
COCCNC(=O)CSC1=N/C(=C/c2ccc(Cl)c(Cl)c2)C(=O)N1c1ccccc1F,2,nt,1,-6,-2,91*,0,0,-3
COc1ccc(NC(=S)N(CCCN2CCCCC2)Cc2cccs2)cc1,0,i,-4,0,0,87*,0,-2,-6
CCOC(=O)Cc1nc(N2CCN(C=O)CC2)c2c(C)c(C(=O)OCC)sc2n1,-3,nt,2,1,nt,2,nt,nt,nt
CCOc1ccc2c(c1)OC(c1ccccc1)(C(F)(F)F)NC2=O (configuration not stated),2,i,-1,-1,5,2,nt,nt,nt
Nc1nc(COC(=O)C2CC(=O)N(Cc3ccccc3Cl)C2)nc(Nc2ccccc2)n1 (configuration not stated),-2,i,0,1,-3,18*,0,-1,-5
Cc1ccc(-c2ccc(=O)n(CC(=O)NCCCN3CCCCC3C)n2)cc1 (configuration not stated),2,i,1,0,-2,24*,0,-1,-2
Cc1cc(NC(=O)CS(=O)(=O)c2cn(Cc3cccc(C(F)(F)F)c3)c3ccccc23)no1,-4,i,-1,0,-1,0,nt,nt,nt
Nc1ccc(N2CCOCC2)c2nonc12,19*,i,30*,2,-1,22*,6,-21,8
S=C(NCCc1ccccc1)N1CCOCC1,0,i,-3,-1,2,1,nt,nt,nt
CCOc1ccc(N=Cc2ccc([N+](=O)[O-])cc2)c(O)c1,-9,i,-7,18*,-14,20*,11*,-38,-3
O=C(N[C@H]1C[C@@H]2O[C@@H](CO)CC[C@@H]2O[C@@H]1CCc1ccc(-c2cccnc2)cc1)c1cccc(F)c1,-5,nt,3,0,nt,9,nt,nt,nt
NC1=C(Br)C(=O)c2ncccc2C1=O,-17,i,-3,-1,-13,29*,7,-26,73*
COc1ccccc1-c1nnc(SCC(=O)Nc2ccc(S(N)(=O)=O)cc2)n1N,1,i,1,0,-2,0,nt,nt,nt
Cc1ccc(Nc2ccc(N)cc2S(=O)(=O)O)cc1,-1,nt,3,0,3,19*,10*,-36,2
Cc1cccc(NC(=O)c2ncn3c2C(=O)N(C)CC3)c1,1,i,0,0,0,2,nt,nt,nt
O=C(OCc1ccc([N+](=O)[O-])cc1Cl)c1cnccn1,0,i,0,0,0,-3,nt,nt,nt
CCN(CC)c1ccc(CN2CCC(C(=O)NCc3ccc(C)cc3)CC2)cc1,-3,i,-1,-1,2,4,nt,nt,nt
CCCC(=O)Nc1ccc2oc(=O)ccc2c1,2,i,1,0,-4,35*,-1,4,0
CCOc1ccc(OCCC(=O)NNC(=O)c2cc(OC)c(OC)c(OC)c2)cc1,3,i,3,0,0,-1,nt,nt,nt
O=C1C=C(O)c2cccc(O)c2C1=O,-9,i,12,-2,-3,22*,8,-29,14*
SMILES,MBD2 inh,Neddylation inh,UHRF1 MBD2 ctr,KLK7 zymogen act,Rin1-Abl PPI inh,LEDGF integ inh,IN multimer up,TRFRET interf,LEDGF integ conf
O=C(O)c1cccc(Cl)n1,-4,i,0,0,-1,83*,2,-8,-4
Cn1c(=O)c2cc(NC(=O)NCc3ccc(F)cc3)ccc2n1C/C=C/c1ccccc1,5,nt,-2,-6,-2,0,nt,nt,nt
O=C(Nc1ccc(Cl)cc1)c1ccc2c(=O)n3c(nc2c1)CCCCC3,-1,i,1,0,1,-3,nt,nt,nt
Cc1nnc(SCC(=O)Nc2nc(-c3ccc(F)cc3)cs2)[nH]c1=O,2,i,-4,0,-2,3,nt,nt,nt
Nc1cc2c(cc1[N+](=O)[O-])-c1ccccc1C2=NO,-1,i,1,0,-2,-4,nt,nt,nt
CCOC(=O)C(=O)Cc1cccnn1,1,i,25*,2,1,22*,3,-13,50*
N#Cc1c(SCC(=O)Nc2cccc(F)c2)sc2c(O)cc(=O)[nH]c12,9,i,30*,1,1,17*,7,-38,5
N#Cc1c(C(F)(F)F)cc(-c2ccc(F)cc2)[nH]c1=O,-2,nt,0,8,2,-1,nt,nt,nt
CNc1ccc(Br)cc(C(=O)/C=C/c2ccc(OC)cc2OC)c1=O,-1,i,-1,-1,5,13*,4,-13,12
CCOC(=O)C1=C(C)N(c2ccc(C)cc2)C(=O)/C1=C\c1cccs1,0,i,6,-1,-4,58*,2,-9,7
COC(=O)\C(C(C)=O)=C(/C=C/C=C/N(C)C)N(C)C,0,i,13,-1,-5,34*,1,-5,10
COc1cccc(=O)c2c(C)n(-c3ccc(C(=O)O)cc3)c(C)c12,3,i,16,0,6,17*,4,-14,23*
Cc1cc(C)c2c(N)c(C(=O)NNC(=O)c3ccccc3)sc2n1,2,nt,-4,6,0,4,nt,nt,nt
C/C(=N\NC(=O)CCC(=O)Nc1ccc(C)c(C)c1)c1cccs1,0,i,0,0,1,0,nt,nt,nt
C[C@H](O)[C@@H]1C(=O)N2CCc3c([nH]c4cccc(-c5ccccc5)c34)[C@@H]2C[C@@H]1N(C)CC1CCCCC1,4,nt,-2,-29,nt,-3,nt,nt,nt

# Assay outcomes (PubChem BioAssay)
